From PubChem BioAssay
The source made the active and inactive calls. Unless noted, the rule behind the calls is not given here.

Assays:
[1] = compound effects on lung adenocarcinoma cell viability – A549, calcein-AM fluorescence, 48 h, basal, profiling panel (AID 1162); conditions: higher = more signal; note: test concentration not given here
[2] = compound effects on differentiated 3T3-L1 adipocyte viability – cell-based, 3T3-L1 adipocytes, calcein-AM fluorescence, 48 h, basal, profiling panel (AID 1163); conditions: 3T3-L1 adipocytes viability, higher = more signal; note: test concentration not given here
[3] = compound effects on hepatocellular carcinoma cell viability – HepG2, calcein-AM fluorescence, 48 h, basal, profiling panel (AID 1164); conditions: higher = more signal; note: test concentration not given here
[4] = compound effects on multiple myeloma cell viability – MM1S, calcein-AM fluorescence, 48 h, basal, profiling panel (AID 1165); conditions: higher = more signal; note: test concentration not given here
[5] = calcein-AM signal in unstimulated myeloma cells – cell-based, calcein-AM fluorescence, 48 h, PK04 Diversity Set, profiling panel (AID 1166); conditions: RPMI8226 myeloma viability, higher = more signal;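 note: cells grown under basal conditions without added stimulus; test concentration not given here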
[6] = JC-1 mitochondrial signal, unstimulated HepG2 cells – cell-based, JC-1 fluorescence, 24 h, 100 nL compound, profiling panel (AID 1167); conditions: HepG2 mitochondrial potential, higher = more signal; note: test concentration not given here
[7] = JC-1 mitochondrial signal, unstimulated adipocytes – cell-based, JC-1 fluorescence, 3T3-L1 adipocytes, 24 h, 100 nL compound, profiling panel (AID 1168); conditions: JC-1 mitochondrial fluorescence, higher = more signal, called active from +8 up or from −8 down; note: test concentration not given here
[8] = JC-1 mitochondrial signal, unstimulated myeloma cells – cell-based, JC-1 fluorescence, RPMI8226, 24 h, 100 nL compound, profiling panel (AID 1169); conditions: JC-1 mitochondrial potential fluorescence, higher = more signal; note: test concentration not given here
[9] = JC-1 mitochondrial signal, unstimulated MM1S myeloma – cell-based, JC-1 fluorescence, 24 h, 100 nL compound, profiling panel (AID 1170); conditions: MM1S mitochondrial potential, higher = more signal; note: test concentration not given here
[10] = resazurin metabolic signal in A549 cells – cell-based, resazurin fluorescence, 24 h, PK04 Diversity Set, profiling panel (AID 1171); conditions: A549 viability, higher = more signal, called active from +8 up or from −8 down; note: test concentration not given here
[11] = resazurin metabolic signal in HepG2 cells – cell-based, resazurin fluorescence, 24 h, PK04 Diversity Set, profiling panel (AID 1172); conditions: HepG2 viability, higher = more signal; note: test concentration not given here
[12] = budding yeast growth changes without added modifier – OD600, strain BY4716, 24 h, basal condition, primary screen (AID 1173); conditions: S. cerevisiae BY4716 growth, OD600, 24 h; higher = more signal, called active from +8 up or from −8 down
[13] = viability profiling in MM1S myeloma cells – cell-based, resazurin fluorescence, basal, 24 h, PK04 Diversity Set, profiling panel (AID 1174); conditions: higher = more signal, called active from +8 up or from −8 down; note: test concentration not given here
[14] = target: Dihydroorotate dehydrogenase (quinone), mitochondrial (Plasmodium falciparum (isolate 3D7)) (UniProt Q08210); test: inhibition of P. falciparum DHODH – biochemical, C-terminal His tag, absorbance 600 nm, primary screen (AID 1175); conditions: PfDHODH enzyme, DCIP absorbance 600 nm; higher = more signal, called active from +8 up or from −8 down;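 note: recombinant parasite enzyme with a five histidine tag at its C terminus; test concentration not given here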
Chain of Dihydroorotate dehydrogenase (quinone), mitochondrial (Plasmodium falciparum (isolate 3D7)) (Q08210 whole entry, looked up): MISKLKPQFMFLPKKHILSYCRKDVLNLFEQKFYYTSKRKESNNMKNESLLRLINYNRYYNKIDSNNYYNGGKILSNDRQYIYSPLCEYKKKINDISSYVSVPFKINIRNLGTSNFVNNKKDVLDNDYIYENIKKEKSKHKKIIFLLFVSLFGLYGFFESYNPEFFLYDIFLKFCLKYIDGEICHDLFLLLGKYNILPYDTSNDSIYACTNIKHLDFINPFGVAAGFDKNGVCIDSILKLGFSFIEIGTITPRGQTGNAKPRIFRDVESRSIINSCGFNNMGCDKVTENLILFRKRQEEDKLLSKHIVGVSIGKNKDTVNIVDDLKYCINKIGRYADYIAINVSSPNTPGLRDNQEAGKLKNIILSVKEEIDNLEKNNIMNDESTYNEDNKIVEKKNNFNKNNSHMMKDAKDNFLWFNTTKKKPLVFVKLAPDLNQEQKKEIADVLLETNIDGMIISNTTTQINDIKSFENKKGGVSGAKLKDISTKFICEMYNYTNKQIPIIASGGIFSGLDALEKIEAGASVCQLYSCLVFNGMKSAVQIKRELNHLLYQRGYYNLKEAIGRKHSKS

[15] = inhibition of PAO1 biofilm formation – strain PAO1, LB-PBS medium, absorbance 600 nm, primary screen (AID 1176); note: test concentration not given here; conditions: P. aeruginosa PAO1 growth/biofilm, A600, 12 h; higher = more signal
[16] = growth modulation of vineyard yeast isolate – strain RM11-1a, OD600, basal, 24 h, primary screen (AID 1177);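 note: cultures grown under basal conditions with no added stressor; test concentration not given here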; conditions: S. cerevisiae RM11-1a growth, OD600, 24 h; higher = more signal, called active from +8 up or from −8 down
[17] = growth of efflux-deficient E. coli DRC39 – strain DRC39, OD650, 24 h, E. coli filamentation inducers, primary screen (AID 1178);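 note: growth measured as culture turbidity by optical density at 650 nm; test concentration not given here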; conditions: E. coli DRC39 acrAB, higher = more signal, called active from +8 up or from −8 down
[18] = growth of efflux-deficient E. coli DRC39 – strain DRC39, OD650, 48 h, E. coli filamentation inducers, primary screen (AID 1179);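 note: screen aims at cell division blockers that make cells filament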; conditions: E. coli DRC39 delta-acrAB growth, higher = more signal, called active from +8 up or from −8 down
[19] = viability profiling in RPMI8226 myeloma cells – cell-based, resazurin fluorescence, basal, 24 h, PK04 Diversity Set, profiling panel (AID 1180); conditions: higher = more signal;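 note: RPMI8826 multiple myeloma cell line at 5000 cells per well; test concentration not given here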
[20] = target: E3 ubiquitin-protein ligase XIAP (Homo sapiens) (UniProt P98170); test: small molecules binding XIAP protein – biophysical, small-molecule microarray, fluorescence 635 nm, primary screen (AID 1181); conditions: higher = more signal;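 note: score merges 667 nm emission and signal to noise over triplicate slides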
Chain of E3 ubiquitin-protein ligase XIAP (Homo sapiens) (P98170 whole entry, looked up): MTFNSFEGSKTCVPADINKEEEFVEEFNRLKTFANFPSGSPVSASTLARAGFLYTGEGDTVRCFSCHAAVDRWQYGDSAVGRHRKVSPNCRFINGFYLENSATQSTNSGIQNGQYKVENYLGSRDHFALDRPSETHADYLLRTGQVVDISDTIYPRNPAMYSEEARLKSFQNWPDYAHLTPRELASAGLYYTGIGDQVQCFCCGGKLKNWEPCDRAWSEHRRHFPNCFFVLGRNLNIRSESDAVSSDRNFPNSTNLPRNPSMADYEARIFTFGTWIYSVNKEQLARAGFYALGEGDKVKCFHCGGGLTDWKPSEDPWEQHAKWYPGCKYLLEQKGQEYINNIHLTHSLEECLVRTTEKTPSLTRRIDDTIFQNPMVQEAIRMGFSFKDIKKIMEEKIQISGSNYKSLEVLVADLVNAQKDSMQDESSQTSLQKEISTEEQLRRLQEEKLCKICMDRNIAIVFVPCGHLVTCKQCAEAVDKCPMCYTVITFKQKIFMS

SMILES | z-score [1] | z-score [2] | z-score [3] | z-score [4] | z-score [5] | z-score [6] | z-score [7] | z-score [8] | z-score [9] | z-score [10] | z-score [11] | z-score [12] | z-score [13] | composite z-score [14] | z-score [15] | z-score [16] | z-score [17] | z-score [18] | z-score [19] | composite z-score [20]
C[N+](C)(C)CCCC[C@@H]1NC(=O)[C@@H]2C[C@H](C(=O)NCc3ccc(F)cc3)[C@H](c3ccc(O)cc3)N2C1=O | 0.993 | -0.335 | 0.698 | 0.481 | -0.114 | 1.62 | -0.41 (inactive) | -0.0248 | -0.524 | -0.0894 (inactive) | -0.348 | 0.628 (inactive) | 0.0125 (inactive) | 0.0528 (inactive) | 0.683 (inactive) | 0.506 (inactive) | 0.426 (inactive) | 0.577 (inactive) | 0.276 | 0.0223
CCCN1C(=O)[C@]2(CCC(=O)OC(C)(C)C)N=C(c3ccc(OCCCO)cc3)O[C@@H]2c2ccccc21 | -1.19 | 0.92 | -1.49 | -3.41 | -4.37 | 1.01 | 2.01 (inactive) | -1.32 | -1.54 | -0.965 (inactive) | -0.154 | -0.836 (inactive) | -2.08 (inactive) | 0.023 (inactive) | 3.33 (inactive) | 0.654 (inactive) | 1.08 (inactive) | 0.0565 (inactive) | -2.7 | 0.118
[N-]=[N+]=Nc1ccccc1C[C@@]1(C(=O)NCC(O)CO)N=C(c2ccc(OCCCO)cc2)O[C@@H]1c1ccccc1 (stereo not given in full) | 0.378 | -0.326 | 0.75 | -0.39 | -0.342 | 0.582 | -0.186 (inactive) | -1.2 | -0.145 | -0.235 (inactive) | 0.559 | -2.46 (inactive) | 0.33 (inactive) | 0.303 (inactive) | -0.456 (inactive) | 0.302 (inactive) | 0.443 (inactive) | -0.0622 (inactive) | 0.0762 | 0.0049
COC(=O)[C@@]1(Cc2ccccc2)[C@H]2c3cc(C(=O)N4CCCC4)n(Cc4ccc(OC)c(OC)c4)c3C[C@H]2CN1C(=O)c1ccccc1 | 0.126 | 0.106 | -0.257 | -0.571 | -1.05 | 3.84 | 1.09 (inactive) | -0.73 | -0.52 | 0.613 (inactive) | 0.181 | 1.58 (inactive) | -0.466 (inactive) | 0.263 (inactive) | 0.0944 (inactive) | 1.72 (inactive) | -0.372 (inactive) | 0.352 (inactive) | -0.172 | 0.0589
C=CCOC(=O)[C@H]1[C@@H]2C(=O)O[C@@H](c3ccccc3)[C@@H](c3ccccc3)N2[C@@H](c2ccc(OCCOC(=O)[C@H]3C[C@H]4C(=O)N[C@@H](CC(C)C)C(=O)N4[C@H]3c3ccc(O)cc3)cc2)[C@]12C(=O)Nc1ccccc12 | 0.0118 | -0.382 | 0.414 | 0.178 | 0.34 | -1.78 | 1.05 (inactive) | -0.485 | -1.19 | 1.96 (inactive) | 0.0682 | 1.1 (inactive) | 0.407 (inactive) | -0.976 (inactive) | 2.65 (inactive) | 2.67 (inactive) | 0.376 (inactive) | 1.02 (inactive) | 0.862 | -0.0078
CC(C)=C1C(=O)C(c2ccccc2)=C2CN3C(=O)N(CCc4ccccc4)C(=O)[C@]3(C)[C@H]21 | 0.559 | -0.342 | 0.302 | -2.06 | -3.46 | 1.87 | -1.43 (inactive) | -0.879 | -1.66 | -0.337 (inactive) | -0.823 | -0.0416 (inactive) | -1.56 (inactive) | -0.757 (inactive) | -0.0424 (inactive) | 0.119 (inactive) | -0.575 (inactive) | -0.456 (inactive) | -1.52 | 0.387
CC(C)NC(=O)[C@@H]1c2ccccc2C(=O)N(Cc2ccccc2C(F)(F)F)[C@H]1c1ccc(CO)cc1 | -0.385 | -0.341 | -0.052 | -0.321 | 0.749 | 0.186 | -1.81 (inactive) | 0.317 | 0.0239 | 2.53 (inactive) | 0.994 | -0.249 (inactive) | 0.711 (inactive) | 0.0482 (inactive) | 0.441 (inactive) | -0.227 (inactive) | 0.296 (inactive) | 0.0644 (inactive) | 0.616 | -0.135
